According to PubChem BioAssay AID938 (National Center for Advancing Translational Sciences (NCATS), 2007):
Several values for one entry are separate records, joined by “and”; a condition that tells them apart may be missing. Identical values can stand only once. Among all 73,000 compounds or so, about 1,800 (2.5%) were called active. Inconclusive results (about 13%) are left out. Calls follow the shape of the dose curve; as a rule, active = well fitted activation curve with a large enough effect; inconclusive = small, poorly fitted or top-dose-only effect; inactive = no such curve, though single readings can be large or run the other way. The list comes from a sample in which actives are over-represented; it also holds similar structures and randomly drawn compounds. Where a call stands in place of a potency, no number is given.

experiment: qHTS Assay for Agonists of the Thyroid Stimulating Hormone Receptor: Activators of Intracellular cAMP Concentrations in Parental HEK 293; details: parental HEK293 CNG cAMP sensor, membrane potential fluorescence; series mostly up to 57.1 µM; also: nearly all actives have a fitted effect of over 55% in size
In short: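 Parental HEK 293 cells stably expressing a cAMP-gated CNG channel were loaded with membrane potential dye containing 100 uM RO 20-1724 for 60 min. Compound added for 30 min; depolarization read as fluorescence intensity at 590 nm.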
Potency is read from the fitted curve at half-maximal effect.

Structure (SMILES)	Potency	activation
Cc1cc(/C=N/n2cnnc2)c(C)n1-c1cccc(C(=O)O)c1	inactive	–
CCCc1nc2ccccc2c(=O)n1NC(=O)c1c(O)c2ccccc2[nH]c1=O	inactive	–
CN1CCC(CNC(=O)c2ccc(-n3c(=O)c(=O)[nH]c4ccccc43)cc2)CC1	inactive	–
O=C(NCc1ccccc1)[C@H]1C[C@@H]1[C@H](NP(=O)(c1ccccc1)c1ccccc1)c1ccccc1	inactive	–
O=C(c1cnccn1)N1CCC2(CCN(Cc3cc(C(F)(F)F)cc(C(F)(F)F)c3)CC2)CC1	inactive	–
COc1ccc(/C=C/NC(=O)c2ccc(OC)cc2)cc1	–	-3.02% [at 11.4 µM] (inactive)
COc1cc(Cl)c(S(=O)(=O)n2cnc(C)c2)cc1Cl	–	12.1% [at 11.4 µM] (inactive)
CCn1cc(C(=O)NCc2ccc3c(c2)OCO3)c2cc(OC)c(OC)cc2c1=O	inactive	–
CC(C)[C@H](CO)Nc1nc(Nc2cc(N)cc(Cl)c2)c2ncn(C(C)C)c2n1	inactive	–
COC(=O)c1oc2ccc(Br)cc2c1NC(C)=O	inactive	–
C/C(CCN1CCCCc2nc(C)c(C)cc21)=N\O[C@@H](C)c1cn([C@@H]2COC[C@@H]2O)nn1	–	6.27% [at 11.4 µM] (inactive)
CCCOc1ccccc1C1CC(=O)Nc2cc3c(cc21)OCO3 (centres undefined)	7.94 µM (active)	–
CCOC(=O)c1cc2cc(-c3c(C(=O)OCC)oc4cc(O)cc(O)c4c3=O)ccc2o1	inactive	–
CCC(C(=O)NC1CCCC1)N(C(=O)c1snc(C(N)=O)c1N)c1ccc2c(c1)OCCO2 (centres undefined)	25.1 µM (active)	–
CCOC(=O)C1CCN(c2ncnc3c2oc2ccc(Br)cc23)CC1	25.1 µM (active)	–
Cc1cc(C)cc(OCc2nnc(SCC(=O)Nc3ccccc3)o2)c1	inactive	–
CC(C)(C)c1ccc(OC2C=CC(C#Cc3ccccc3)OC2CO)cc1 (centres undefined)	–	12.6% [at 11.4 µM] (inactive)
Cn1c(CNc2nc(-c3ccccc3)cs2)nnc1SCC(=O)c1ccccc1	inactive	–
CCOc1cccc(-c2nnc3sc(COc4ccc(OC)cc4)nn23)c1	31.6 µM (active)	–
Cc1ccc(Cn2c(C)nc3c(c2=O)c2nc4ccccc4nc2n3Cc2ccco2)cc1	inactive	–
CCC(c1nnnn1C1CCCC1)N(Cc1cccs1)Cc1cc2cccc(C)c2[nH]c1=O (centres undefined)	inactive	–
c1ccc(CSc2nnc(-c3ccco3)c(-c3ccco3)n2)cc1	inactive	–

Structure (SMILES)	Potency	activation
COc1ccc2[nH]c(=O)c(CN(Cc3nnnn3CCc3ccccc3)CC3CCCO3)cc2c1 (centres undefined)	inactive	–
O=C(CSc1nnc(-c2cnccn2)n1Cc1ccco1)c1ccc(Cl)c(Cl)c1	25.1 µM (active)	–
COc1cccc(Cn2c(=O)c(C)nc3cnc(Oc4ccccc4)nc32)c1	12.6 µM (active)	–
COc1ccc(C2C3=C(OC(C)=O)c4ccccc4C3=Nc3c2c(=O)n(C)c(=O)n3C)cc1 (centres undefined)	10 µM (active)	–
O=C(CSc1nnc(-c2ccccc2)o1)N1CCOCC1	inactive	–
O=C(c1csnn1)N1CCC[C@@]2(CCN(Cc3nccs3)C2)C1	3.98 µM (active)	–
Cc1cccc(OCc2nnc(SCc3nc4cc(C(F)(F)F)ccc4c(=O)[nH]3)o2)c1	inactive	–
O=C(CC(Cc1ccccc1)C(=O)O)NCCc1ccc2c(c1)OCO2 (centres undefined)	inactive	–
CC(=O)N1[C@H](C)C=C[C@]1(Cc1ccccc1)C(=O)NCc1ccccn1	inactive	–
O=C(CC1N=C2c3ccccc3N=C(SCc3ccccc3Cl)N2C1=O)NCc1ccco1 (centres undefined)	15.8 µM (active)	–
Cc1nc(C)c(C(=O)Nc2cccc(C)c2C)o1	inactive	–
O=C1C[C@@H](O)[C@@H](O)[C@H]2[C@@H]3C(=O)N(Cc4ccc5c(c4)OCO5)C(=O)[C@@H]3CC[C@H]12	–	0.478% [at 11.4 µM] (inactive) and -2.17% [at 11.4 µM] (inactive)
O=C(CSc1nnc(-c2ccco2)n1CC1CCCO1)c1ccccc1 (centres undefined)	inactive	–
CC1CCN(Cc2nc3c(c(=O)n(C)c(=O)n3C)n2CCc2ccccc2)CC1	5.01 µM (active)	–
Nc1nonc1C(=O)NCCc1ccccc1	inactive	–
O=C(NCc1ccco1)c1cc(-c2cccnc2)nc2ccc(Cl)cc12	31.6 µM (active)	–
O=C(O)CCCCC(=O)O	inactive	–
O=C1CSC(c2cccc(F)c2)N1c1ccccc1F (centres undefined)	inactive	–
CN(C(=O)CSc1nnnn1-c1ccccc1)C1CCCCC1	inactive	–
COC(=O)C1(C)C=CCN1C(=O)c1ccccc1 (centres undefined)	inactive	–
CCCCOC(=O)NCN1C(=O)C2C3C=CC(C3)C2C1=O (centres undefined)	inactive	–
Cc1noc(C)c1S(=O)(=O)N(CC(=O)Nc1ccc2c(c1)OCCO2)c1ccc(C(C)C)cc1	inactive	–

Structure (SMILES)	Potency	activation
CC(C)CO	inactive	–
CCCCOc1ccc(-c2nnc(-c3ccco3)o2)cc1	20 µM (active)	–
Cc1ccccc1NC(=O)CNc1ccccc1N1CCCCC1	inactive	–
CCOC(=O)CSc1nnc(-c2cccc(Br)c2)o1	inactive	–
N#Cc1nc(-c2ccc(OCc3ccccc3)cc2)oc1NCCCN1CCOCC1	inactive	–
Cc1ccccc1NC(=O)c1cnn(-c2ccccc2)c1NC(=O)c1ccco1	inactive	–
CCC(=O)Oc1cccc(C(=O)Nc2ccc(-c3nnc(-c4ccco4)o3)cc2)c1	inactive	–
Cc1ccc(OCC(=O)Nc2ccc(-c3nnc(-c4ccco4)o3)cc2)cc1	inactive	–
O=C(Nc1ccc(Oc2ccccc2)cc1)c1ccco1	inactive	–
CCOC(=O)N1CCC(O)(c2cc(C)c(C)cc2C)CC1	inactive	–
Cc1cccc(C)c1NC(=O)CCCSc1nnc(-c2ccco2)n1-c1ccccc1	20 µM (active)	–
Cn1c(=O)c2c(nc(N3CCCCCC3)n2CC(O)COc2ccc(Cl)cc2)n(C)c1=O (centres undefined)	inactive	–
COc1ccc(C(C(O)C(=O)c2c[nH]c3ccccc23)N2CCN(c3ccccc3)CC2)cc1 (centres undefined)	inactive	–
O=NO	inactive	–
Cc1cc2c(cc1C)NC1=C(N2)O[C@H](c2c[nH]c3ccc(COc4ccccc4)cc23)C1=O	–	3.07% [at 11.4 µM] (inactive)
O=c1c(CCc2ccccc2)nc2cncnc2n1C1CC1	inactive	–
CCOc1ccc2nc(NCCNS(=O)(=O)c3ccccc3)c(C#N)cc2c1	inactive	–
CCOC(=O)C1CCCN(C(=O)C2CCN(c3nnc(-n4cccc4)s3)CC2)C1 (centres undefined)	inactive	–
CCn1nc(NC(=O)c2ccco2)c2cc3ccc(C)cc3nc21	inactive	–
Cc1cccc(C(=O)O)c1[N+](=O)[O-]	inactive	–
